Screening data (PubChem BioAssay)
Sampled rows, rich in hits. Any-hit rate of the full collection: about 2.4%.
PTAP TSG101 blk = blocks PTAP/TSG101 interaction to inhibit HIV-1 budding | Q99816 | Fluorescence polarization, FITC-PTAP peptide / Tsg101 binding | Potency, µM (titrated, usually from 115 µM), for inactives: at the highest dose activity change, negative = inhibition, most hits filed as inhibitors | 340,000 tested, under 10 active | AID 493005; active = well fitted inhibition curve with a large enough effect in the main read-out, with a control signal flat, not every such curve was filed as active; inconclusive = small, poorly fitted or top-dose-only effect, or effect the other way, or a change in a side signal; inactive = no such curve, though single readings can be large or run the other way; note: % of control where 0% means no effect
Target sequence (Q99816 whole entry, looked up): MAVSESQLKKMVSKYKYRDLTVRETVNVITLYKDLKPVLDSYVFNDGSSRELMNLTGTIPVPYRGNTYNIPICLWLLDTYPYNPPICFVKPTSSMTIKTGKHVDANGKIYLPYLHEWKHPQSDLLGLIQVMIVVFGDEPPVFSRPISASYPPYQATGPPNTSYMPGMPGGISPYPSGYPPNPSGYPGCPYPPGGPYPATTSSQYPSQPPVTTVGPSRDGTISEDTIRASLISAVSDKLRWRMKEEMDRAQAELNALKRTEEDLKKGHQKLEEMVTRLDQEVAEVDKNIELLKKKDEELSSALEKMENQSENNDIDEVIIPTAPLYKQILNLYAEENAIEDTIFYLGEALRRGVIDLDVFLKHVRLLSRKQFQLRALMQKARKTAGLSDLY
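Compounds were pin-transferred onto Tsg101 binding domain (10 uM final) in HEPES pH 7.5 buffer, then FITC-PTAP peptide was added at 50 nM final. After 20 min at RT, polarization reported peptide displacement across a qHTS concentration series.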
12-LOX inh = blocks human arachidonate 12S-lipoxygenase | P18054 | Potency, µM (titrated, usually from 108 µM), for the others: at the highest dose activity change, negative = inhibition, actives largely listed as inhibitors | AID 1671190 | purified 12hLO, xylenol orange hydroperoxide absorbance | 1.1% of 580,000 active; active = well fitted curve in the direction sought with a large enough effect; inconclusive = small, poorly fitted or top-dose-only effect, or another doubt; inactive = no such curve, though single readings can be large; an effect the other way counts as inactive or inconclusive; note: % is set by controls: 0 for no effect and ±100 for the full control effect
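Hydroperoxide product was detected by ferrous iron/xylenol orange as the 573 to 405 nm absorbance ratio. Arachidonic acid at 40 uM (final) was turned over for 30 min at room temperature by 150 nM human 12hLO, pH 7.0 Hepes buffer, after 15 min compound preincubation.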
TDP1 inh = inhibitors of human tyrosyl-DNA phosphodiesterase TDP1. Q9NUW8. recombinant TDP1, AlphaScreen DNA substrate cleavage. Potency, µM (doses to about 130 µM), for inactives: at the highest dose activity change, negative = inhibition, most hits filed as inhibitors. 0.28% of 350,000 active. AID 485290; active = well fitted curve in the direction sought with a large enough effect; inconclusive = small, poorly fitted or top-dose-only effect, or another doubt; inactive = no such curve, though single readings can be large; an effect the other way counts as inactive or inconclusive; note: % is set by controls: 0 for no effect and ±100 for the full control effect; nearly all actives have a fitted effect of over 40% in size
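Compounds were preincubated with Tdp1 (1 nM final) for 15 min at room temperature before substrate (15 nM final) started a 5 min reaction; beads (10 ug/ml final) were then added for 10 min before AlphaScreen detection.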
Rango-impB inh = prevents formation of the Rango-importin beta complex; Q14974; Rango CFP/YFP FRET sensor + importin beta, 45 min; Potency, µM (highest dose often 92.2 µM), without a hit: at the highest dose inhibition of complex formation; 0.031% of 340,000 active; AID 540263;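 note: 0% = DMSO wells and 100% = buffer wells lacking importin beta; nearly all actives have a fitted effect of over 15% in size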
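Inhibition scored from the CFP 486 nm/YFP 530 nm FRET ratio 45 min after adding 0.125 microM importin beta to 50 nM Rango biosensor preincubated 5 min with compound (room temperature, PBS with DTT, Tween-20, BSA). No-importin wells as positive control.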
ClpP mod = qHTS Assay for Activators of ClpP | ATP-dependent Clp protease proteolytic subunit (Bacillus subtilis (strain 168)), P80244 | purified B. subtilis ClpP, FRET peptide cleavage, 20 min | Potency, µM (titrated, usually from 57.5 µM), for inactives: at the highest dose activity change, negative = active | 1.9% of 340,000 active | AID 651965, 2013; active = well fitted falling curve with a large enough effect; inconclusive = small, poorly fitted or top-dose-only effect; inactive = no such curve, though single readings can be large or run the other way; note: the source files actives as falling curves though it sought activators and does not explain the sign; nearly all actives have a fitted effect of over 65% in size
Target sequence (P80244 whole entry, looked up): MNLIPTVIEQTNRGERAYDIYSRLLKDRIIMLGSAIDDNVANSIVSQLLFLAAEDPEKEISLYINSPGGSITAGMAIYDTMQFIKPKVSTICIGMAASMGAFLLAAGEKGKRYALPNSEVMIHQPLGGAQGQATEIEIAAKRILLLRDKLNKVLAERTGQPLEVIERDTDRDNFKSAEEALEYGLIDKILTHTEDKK
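Purified B. subtilis ClpP, 10 microg/mL final in Tris/HCl pH8 with KCl, BSA, glycerol and Tween-20, cleaved an Abz/nitrotyrosine-quenched decapeptide. Fluorescence (ex 320, em 430) was read at 0 and 20 min at room temperature. Delta was normalized to 5.8 microM ADEP and DMSO/no-enzyme controls.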
Rango release inh = inhibition of RanGTP-driven Rango-importin beta dissociation; O95149+P62826; Biochemical FRET Rango-importin beta, RanGTP-induced dissociation; Potency, µM (series often up to 46.1 µM), for inactives: top-dose activity change, negative = inhibition; 0.071% of 340,000 active; note: % of control where 0% means no effect; nearly all actives have a fitted effect of over 45% in size
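Rango FRET biosensor (snurportin-1 IBB flanked by N-terminal EYFP and C-terminal CFP10) at 0.1 uM, with 0.25 uM importin beta in PBS, 1mM DTT, 0.02% Tween-20, 0.1% BSA. 0.6 uM Ran, 2mM GTP and 0.2 uM RCC1 were then added for 45 min at room temperature. Inhibition read as loss of FRET rise.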
* = called active by the depositor; ? = inconclusive; / = no result given; [ ] = another dose, or the depositor's remark. Unless noted, calls come from the whole dose curve. Potency is the fitted concentration of half-maximal effect.

SMILES	PTAP TSG101 blk	12-LOX inh	TDP1 inh	Rango-impB inh	ClpP mod	Rango release inh
Cc1noc2c(NC3CCOCC3)cc(-c3ccsc3)nc12	/	-2%[176 µM]	/	/	/	/
O=C(N/N=C1\CC2CCC1C2)c1ccc(Cl)cc1Cl (configuration not stated)	/	-16%	/	/	/	/
Cc1ccc(C=Nc2ccccc2C(N)=O)s1	0%	-6%	5%	0%	8.9µM*	0%
O=C(CSC(=S)N1CCCC1)Nc1cc2c(cc1Br)OCCO2	-5%	-12%	4%[56.1 µM]	0%	1%	36%
S=C(NCCc1ccccc1)NCCc1ccccc1	0%	50µM*	2%	-4%	-2%	3%
CCOC(=O)c1cc(-c2ccc(OC)cc2)nc2c1c(C)nn2CCC(N)=S	1%	40µM*	0%	-4%	/	1%
COc1ccccc1CCNC(=O)C1CCC(=O)N(Cc2ccccc2OC)C1 (configuration not stated)	-3%	11%	1%	2%	0%	1%
CSCSC1=C(C#N)C(c2ccccc2Cl)C(C(C)=O)=C(C)N1 (configuration not stated)	0%	?	6%	?	-5%	-18%
O=C(O)C(c1c[nH]c2cc(F)ccc12)N1CCc2ccccc2C1 (configuration not stated)	/	2%	/	/	/	/
O=C(O)Cc1sc(-c2ccccc2)nc1-c1ccccc1	-2%	12%	-4%	2%	32µM*	17%
CCOc1ccccc1N1CCN(C/C=C/c2ccc(N(C)C)cc2)CC1	-2%	?	7%	4%	28µM*	-16%
CCc1ccc(-c2cn(C3CCCCC3)c(=S)[nH]2)cc1	-2%	20µM*	5%	-5%	/	0%
CC(C)CNS(=O)(=O)c1ccc(NC(=O)Cn2nc(-c3ccc(F)cc3)ccc2=O)cc1	3%	?	5%	0%	28µM*	-12%
Nc1c(Cl)cc(Cl)cc1C(=O)OCC(=O)N1CCCC1	-6%	-6%	-1%	3%	22µM*	-8%
COc1ccc(C(=O)N2CCC3(CC2)NC(=O)N(c2cccc(F)c2)N3)c(OC)c1	/	1.3µM*	/	/	/	/
O=C(OCCN1CCOCC1)c1ccc(OCCN2CCOCC2)cc1	1%	?	-1%	5%	?	16%
Cc1ccc2cccc(SCc3ccc(F)cc3)c2n1	/	0%	/	/	/	/
COc1cc2c(cc1NC(=O)CN1CCN(S(=O)(=O)c3ccc(C)cc3)CC1)oc1ccccc12	-1%	30%	2%	-4%	?	8%
Cc1ccc2nc(-c3ccc(C#N)cc3)c(Cc3cccc(Cl)c3)n2c1	/	-11%	/	/	4%	/
O=C(Nc1ccccc1C(=O)O)c1cccc(NS(=O)(=O)c2ccc(Br)cc2)c1	-5%	40µM*	/	-1%	-2%	1%
COc1ccc(NC(=O)CSC2=C(C#N)C(c3ccco3)C3=C(CCCC3=O)N2)c(OC)c1 (configuration not stated)	-12%	18µM*	-4%	?	2%	-4%
CN1C(=O)N(Cc2cccnc2)C(=O)C12CCN(Cc1cc3ccccc3o1)CC2	/	32%	/	/	/	/
COCCNC(=O)CSCc1nc(-c2ccc(SC)cc2)oc1C	-1%	-5%	7%	1%	25µM*	2%
Cc1ccc(S(=O)(=O)c2c(N)n(CCC(C)C)c3nc4ccccc4nc23)cc1	0%	?	-4%	-2%	25µM*	-9%
COc1cccc(CC(=O)N2CC(F)(F)C[C@H]2c2nc(C)no2)c1	/	41%	/	/	/	/
Cc1cccc(NC(=O)N2CCC3(CC2)CC(N(C(=O)c2ccccc2)C2CC2)CCO3)c1 (configuration not stated)	/	30%	/	/	/	/
Cc1cccc(NC(=O)N2CCCCC2c2noc(COCC3CC3)n2)c1 (configuration not stated)	/	1%	/	/	/	/
COc1cccc(CNC(=O)c2ccc3c(c2)c(C)c(C)n3Cc2ccccc2)c1	/	-8%	8%	/	?	/
